A number with no mark means an inactive call. The source made the active and inactive calls.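 How the source made its calls: active means mean inhibition above 46.5%, the solvent-only control mean plus 3 SD; inactive means the rest.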
Target: Nuclear receptor coactivator 2 (Homo sapiens) (UniProt Q15596)
Assay: SRC2 coactivator transcriptional activity inhibitors, confirmation, cell-based, luminescence, HEK293, triplicate (AID 652008);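 further: 0% = DMSO-treated cells and 100% = Gossypol at 36 µM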
Settings: HEK293 GAL4-SRC2 luciferase reporter, at 8.9 µM, hits give high values

Nuclear receptor coactivator 2 (Homo sapiens), sequence (Q15596 whole entry, looked up): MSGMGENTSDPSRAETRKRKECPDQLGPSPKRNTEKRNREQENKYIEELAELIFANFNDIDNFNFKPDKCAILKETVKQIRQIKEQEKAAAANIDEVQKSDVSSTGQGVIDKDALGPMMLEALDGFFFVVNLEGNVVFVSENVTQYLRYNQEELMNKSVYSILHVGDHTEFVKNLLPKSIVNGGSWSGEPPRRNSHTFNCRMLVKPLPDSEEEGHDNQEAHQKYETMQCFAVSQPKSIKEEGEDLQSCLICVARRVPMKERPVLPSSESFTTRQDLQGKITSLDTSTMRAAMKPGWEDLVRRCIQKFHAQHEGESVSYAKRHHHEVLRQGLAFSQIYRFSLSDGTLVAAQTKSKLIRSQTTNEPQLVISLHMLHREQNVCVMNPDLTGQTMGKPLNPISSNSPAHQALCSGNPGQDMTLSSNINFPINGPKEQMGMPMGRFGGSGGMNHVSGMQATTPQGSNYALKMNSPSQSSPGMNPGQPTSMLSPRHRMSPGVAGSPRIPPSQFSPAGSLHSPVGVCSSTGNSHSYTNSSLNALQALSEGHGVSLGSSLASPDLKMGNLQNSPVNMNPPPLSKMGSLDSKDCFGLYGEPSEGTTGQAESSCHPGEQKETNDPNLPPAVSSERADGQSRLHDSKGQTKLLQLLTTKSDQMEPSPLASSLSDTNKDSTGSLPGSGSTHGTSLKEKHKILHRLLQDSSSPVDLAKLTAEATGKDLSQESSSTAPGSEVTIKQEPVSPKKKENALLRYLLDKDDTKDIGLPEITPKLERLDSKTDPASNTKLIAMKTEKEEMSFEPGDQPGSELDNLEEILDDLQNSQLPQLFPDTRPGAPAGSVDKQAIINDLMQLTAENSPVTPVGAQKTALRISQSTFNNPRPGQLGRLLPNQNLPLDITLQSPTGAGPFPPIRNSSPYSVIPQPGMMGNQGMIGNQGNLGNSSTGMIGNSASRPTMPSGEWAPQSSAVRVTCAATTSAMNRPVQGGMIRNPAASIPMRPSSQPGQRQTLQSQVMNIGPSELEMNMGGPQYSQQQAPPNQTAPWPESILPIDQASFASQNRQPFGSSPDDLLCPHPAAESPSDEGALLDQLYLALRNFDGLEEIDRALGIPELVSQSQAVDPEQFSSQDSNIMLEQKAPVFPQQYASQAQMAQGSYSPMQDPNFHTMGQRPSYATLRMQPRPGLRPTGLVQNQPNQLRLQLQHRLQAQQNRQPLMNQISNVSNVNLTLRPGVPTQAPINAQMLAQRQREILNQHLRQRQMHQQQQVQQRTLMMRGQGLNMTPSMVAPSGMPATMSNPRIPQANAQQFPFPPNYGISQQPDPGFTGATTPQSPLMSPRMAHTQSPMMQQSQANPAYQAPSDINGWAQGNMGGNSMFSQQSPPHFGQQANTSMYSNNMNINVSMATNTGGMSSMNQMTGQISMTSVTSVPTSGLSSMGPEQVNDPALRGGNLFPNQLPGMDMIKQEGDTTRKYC

SMILES | inhibition
CCn1ccnc1CN1CCCC(C(=O)c2cccc(C(F)(F)F)c2)C1 (centres undefined) | 15.9%
COc1ccc(S(=O)(=O)N2Cc3cnnn3-c3ccccc3C2C#N)cc1 (centres undefined) | -21%
C[C@@H]1C[C@@H]([C@H](O)CC2CC(=O)NC(=O)C2)C(=O)[C@@H](C)C1 | 59.3% (active)
c1cncc(-c2ccc3n2Cc2cnnn2-c2ccccc2-3)c1 | 21.8%
COc1cc(CC(C)N)c(OC)cc1I (centres undefined) | 8.7%
Cc1ccccc1CN1Cc2cnnn2-c2ccccc2C1C#N (centres undefined) | 48.8% (active)
O=C1NC(=O)N(Cc2ccco2)C(=O)/C1=C/C=C/c1ccco1 | -57.3%
Nc1cccc(SC2CC(=O)N(c3ccc(Cl)cc3C(=O)c3ccccc3)C2=O)c1 (centres undefined) | 17.3%
CCOP(=O)(OCC)C1(O)C(=O)Nc2ccc(Br)cc21 (centres undefined) | -5.26%
CC(=O)OC1C(O)C(C)OC(OC2C(OC(=O)C3CCC4C(C3)OC3(CC(OC(=O)/C=C/c5ccccc5)C(C)CO3)C43CO3)OC(C)C(O)C2OC(C)=O)C1O (centres undefined) | 75.2% (active)
CCOC(=O)C1(CCc2ccccc2)CCN(Cc2cccc3cnccc23)CC1 | 9.69%
O=C(c1ccc(Cl)cc1)C1CCCN(Cc2cccc3ncccc23)C1 (centres undefined) | -6.97%
CC(=O)OC(C)(C)/C=C/C(=O)C(C)(O)C1[C@H](O)C[C@@]2(C)C3CC=C4C(CC[C@@H](O)C4(C)C)[C@]3(CO)C(=O)C[C@]12C (some centres undefined) | 55.2% (active)
FC(F)(F)c1ccccc1N1CC1c1ccncc1 (centres undefined) | -11.4%

From PubChem BioAssay
